Source: PubChem BioAssay
AMA1 RON2 block: qHTS for Inhibitors of AMA1-RON; Towards Development of Antimalarial Drug Lead: Primary Screen | Plasmodium falciparum AMA1 (3D7) - RON2 peptide interaction | AlphaScreen AMA1-biotinylated RON2 peptide binding | Potency, µM (titrated, usually from 58.2 µM), usual class: inhibitors | hit rate 0.2% among 360,000; further: nearly all actives have a fitted effect of over 45% in size
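AMA1 (3D7) with his tag at 25 nM final met compounds first, then biotinylated RON2 peptide at 25 nM; detection used donor plus acceptor beads, 10 µg/mL apiece, read by AlphaScreen after 30 min at room temperature.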
AmpC no deterg: qHTS Inhibitors of AmpC Beta-Lactamase (assay without detergent) | P00811 | AmpC nitrocefin hydrolysis, absorbance 480 nm, 0.0001% Triton | Potency, µM (titrated, usually from 57.1 µM), actives largely listed as inhibitors | hit rate 0.52% among 330,000; further: nearly all actives have a fitted effect of over 20% in size
Target sequence (P00811 whole entry, looked up): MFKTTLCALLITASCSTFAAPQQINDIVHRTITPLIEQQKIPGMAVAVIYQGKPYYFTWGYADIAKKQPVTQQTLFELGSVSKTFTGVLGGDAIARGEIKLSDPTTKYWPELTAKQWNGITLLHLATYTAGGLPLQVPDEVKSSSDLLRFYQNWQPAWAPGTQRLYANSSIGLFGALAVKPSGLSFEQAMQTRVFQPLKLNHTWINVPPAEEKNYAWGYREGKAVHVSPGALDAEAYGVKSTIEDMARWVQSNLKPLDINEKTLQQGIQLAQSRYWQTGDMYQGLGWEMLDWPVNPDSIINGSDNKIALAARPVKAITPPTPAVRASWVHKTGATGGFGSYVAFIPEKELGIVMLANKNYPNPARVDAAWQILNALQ
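20 mM phosphate pH 7.0 + 0.01% (detergent screen) or 0.0001% Triton X-100; 5.3 nM AmpC reagent; cpd preinc 15 min RT; nitrocefin (800 uM stock) to start; A480 q20 s × 4 min; Activity was normalised to no-enzyme and no-compound control wells.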
CHX counter: Cycloheximide Counterscreen for Small Molecule Inhibitors of Shiga Toxin. hit rate 12% among 300,000. cell reporter, cycloheximide protein synthesis inhibition counterscreen. max response, %; in the data active means max response mostly above about 13%, no sharp cut-off; inactive means mostly below about 14%; further: read at 38.3 µM for the half of the compounds with a filed dose
Shiga inhibitor: A qHTS for Small Molecule Inhibitors of Shiga Toxin | Vero cells, Shiga toxin protein synthesis inhibition reporter | inhibition, % at 38.7 µM | hit rate 9.2% among 290,000 | AID 2315, 2010; in the data active means inhibition mostly above about 28%, no sharp cut-off; inactive means mostly below about 43%
SARS PLP yeast: qHTS of Yeast-based Assay for SARS-CoV PLP | hit rate 0.19% among 330,000 | S. cerevisiae expressing SARS-CoV PLpro, growth rescue | Potency, µM (top dose mostly 32.9 µM), most hits filed as activators; calls by dose curve; further: nearly all actives have a fitted effect of over 55% in size
AmpC inh detg: qHTS Inhibitors of AmpC Beta-Lactamase (assay with detergent); hit rate 0.041% among 370,000; P00811; AmpC hydrolysis of nitrocefin, absorbance 480 nm, 0.01% Triton; Potency, µM (series often up to 114 µM), actives largely listed as inhibitors; further: nearly all actives have a fitted effect of over 25% in size
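AmpC (5.3 nM in the dispensed reagent) in 20 mM phosphate pH 7.0 with 0.01% (detergent screen) or 0.0001% Triton X-100 was preincubated with compounds for 15 min at room temperature. Nitrocefin was then added from an 800 uM solution, and hydrolysis was followed at 480 nm.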
Each line names hits and unclear results; the compound was inactive in the other large screens. The sample as a whole holds a higher share of hits than the screen did. Unless noted, the call rests on the fitted dose curve; in most records, active means well fitted curve in the direction sought with a large enough effect; inconclusive means small, poorly fitted or top-dose-only effect, or another doubt; inactive means no such curve, though single readings can be large; an effect the other way counts as inactive or inconclusive.

COc1cccc2cc(-c3nc(-c4ccc(C)cc4)c(C)s3)c(=O)oc12	none (no result: AMA1 RON2 block, AmpC no deterg, CHX counter, Shiga inhibitor, SARS PLP yeast)
CCc1nnc(NC(=O)C2Cc3ccccc3CN2S(=O)(=O)CC)s1 (configuration not stated)	AmpC inh detg inconclusive
Cc1cccc(-n2ncc3c(Nc4c(C)cc(C)cc4C)ncnc32)c1	none (no result: AMA1 RON2 block, AmpC no deterg, CHX counter, Shiga inhibitor, SARS PLP yeast)
Cc1cc(/C=N\NC(=O)c2cccs2)c(C)n1-c1ccc2ncccc2c1	CHX counter 40, Shiga inhibitor 135
CC(=O)NC(c1ccccc1)c1nc(-c2ccc(S(C)(=O)=O)cc2)cs1 (configuration not stated)	none (no result: AmpC no deterg, CHX counter, Shiga inhibitor, SARS PLP yeast, AmpC inh detg)
CCOCN(C(=O)Cn1c(CO)nc2ccccc21)c1c(C)cccc1CC	none
COc1ccc(C(=O)c2oc3ccccc3c2N)cc1	CHX counter 93, Shiga inhibitor active
CCCCNC(=S)N/N=C/c1cccc(OCC)c1O	Shiga inhibitor 30
COc1ccc(-n2c(C(C)n3nc(C)c([N+](=O)[O-])c3C)n[nH]c2=S)cc1 (configuration not stated)	none
COc1cc2ncnc(NCc3ccc(Cl)cc3)c2cc1OC	none
Brc1ccc(-c2ccc(/C=N/Nc3nncc(-c4ccccc4)n3)o2)cc1	AmpC inh detg inconclusive
O=C(Nc1nc2ccc(F)cc2s1)c1nc(S(=O)(=O)Cc2ccccc2F)ncc1Cl	none (no result: AMA1 RON2 block, AmpC no deterg, CHX counter, Shiga inhibitor, SARS PLP yeast)
COc1ccc(C)cc1NCc1ccc(OC)c(C)c1OC	AMA1 RON2 block 28µM
O=C(c1ccccc1)c1cc(-c2ccccc2)on1	CHX counter 19
COc1ccccc1CNC(=O)C1CC(c2ccccc2F)=NO1 (configuration not stated)	CHX counter 17.9, Shiga inhibitor 44.3
COc1cc(/C=N/NC(=O)c2cc(C)oc2C)ccc1OCc1ccccc1	none
Cc1ccc(-c2nc3nc4ccccc4nc3n2Cc2ccco2)cc1	CHX counter 52, Shiga inhibitor 63
COc1ccc(/C=C/C(=O)NC(=S)Nc2ccccn2)cc1	CHX counter 47, Shiga inhibitor 90
C=CCSc1ncnc2c1oc1nc3c(cc12)COC(C)(C)C3	CHX counter 15
COc1ccc(OC)c(Cc2nnc(CCC(=O)NCc3ccc(C)s3)o2)c1	none
O=C(N/N=C/c1coc2ccccc2c1=O)c1ccccc1Br	AmpC inh detg inconclusive
Cn1c(=O)c(-c2ccccc2N)nc2ccccc21	Shiga inhibitor 37
N#Cc1ccccc1NC(=S)NC(=O)c1cccs1	CHX counter 31, Shiga inhibitor 77
O=C(CSCc1cnn(-c2ccccc2)c1-n1cccc1)Nc1ccc(F)cc1F	none (no result: AMA1 RON2 block, AmpC no deterg, CHX counter, Shiga inhibitor, SARS PLP yeast)
Cc1ccc(C(=O)N2CCC(C)CC2)cc1NC1=NC2CS(=O)(=O)CC2S1 (configuration not stated)	none
CCOC(=O)C1CCCN(C(=O)Cn2nc(Cc3cccnc3)c3ccccc3c2=O)C1 (configuration not stated)	AmpC inh detg inconclusive
Cc1c(C(=O)NCc2ccoc2)oc2ccc3c(c12)C(=O)CC(C)(C)O3	AMA1 RON2 block inconclusive, CHX counter 61, Shiga inhibitor 119
CCOC(=O)c1cc(NC(=O)N(C(C)C)C(C)C)c(C)nc1C	none
CC(=O)c1cccc(OCc2cc(C(=O)N(C)CCc3ccccn3)no2)c1	CHX counter 15
COc1ccc(/C=C2\N=C(SC)N(c3ccccc3OC)C2=O)cc1	CHX counter 25.1
COc1ccc(Cc2nc3ccc(C(=O)N(C)CC4COCCO4)cc3o2)cc1 (configuration not stated)	CHX counter 39, Shiga inhibitor 72
Cc1onc(C(=O)Nc2sc3c(c2C(N)=O)CCCC3)c1[N+](=O)[O-]	CHX counter 20
O=C1CSC(=S)N1N=C1CCCCCC1	AMA1 RON2 block inconclusive, CHX counter 14
CSc1ccc(C2c3[nH]c4ccccc4c3CCN2C(=O)c2ccnn2C)cc1 (configuration not stated)	AMA1 RON2 block inconclusive, CHX counter 35, Shiga inhibitor 72
O=[N+]([O-])c1ccc(/C=N/N2CCN(Cc3ccccc3)CC2)cc1	AMA1 RON2 block 25.1µM
CNC(=S)NCCN1CCOCC1	none
COC(=O)Cc1c(OC)ccn(CCc2c[nH]c3ccccc23)c1=O	CHX counter 34, Shiga inhibitor 103, AmpC inh detg inconclusive
O=C1C(NS(=O)(=O)c2cccs2)=C(N2CCOCC2)C(=O)c2ccccc21	none
